In PubChem BioAssay (EPA / NIEHS):
Activity calls are given as the source filed them. The calls were made as follows: active = hit-call score of the fitted dose curve at least 0.9, where 1 is the maximum; inactive = score below 0.9.

Legend:
[1] = ATG_CRE_CIS: Attagene CIS-FACTORIAL HepG2 Assay for human cAMP Responsive Element (CRE) binding protein 3 (AID 2282926); settings: HepG2 CRE cis-reporter, Attagene multiplexed mRNA; actives raise or lower the signal
Outline: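 We dosed HepG2 cells bearing multiple cis-promoter reporter units for 24 h and measured reporter mRNA by RT-PCR with capillary electrophoresis detection. Bidirectional concentration-response fitting used DMSO as negative control.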

[2] = target: CCAAT/enhancer-binding protein beta (Homo sapiens) (UniProt P17676); assay: ATG_C_EBP_CIS: Attagene CIS-FACTORIAL HepG2 Assay for human CCAAT/Enhancer Binding Protein (C/EBP) beta (AID 2282927); settings: HepG2 Attagene cis-factorial transcription factor reporter; actives raise or lower the signal
Sequence of CCAAT/enhancer-binding protein beta (Homo sapiens) (P17676 whole entry, looked up, the tested form may be a part): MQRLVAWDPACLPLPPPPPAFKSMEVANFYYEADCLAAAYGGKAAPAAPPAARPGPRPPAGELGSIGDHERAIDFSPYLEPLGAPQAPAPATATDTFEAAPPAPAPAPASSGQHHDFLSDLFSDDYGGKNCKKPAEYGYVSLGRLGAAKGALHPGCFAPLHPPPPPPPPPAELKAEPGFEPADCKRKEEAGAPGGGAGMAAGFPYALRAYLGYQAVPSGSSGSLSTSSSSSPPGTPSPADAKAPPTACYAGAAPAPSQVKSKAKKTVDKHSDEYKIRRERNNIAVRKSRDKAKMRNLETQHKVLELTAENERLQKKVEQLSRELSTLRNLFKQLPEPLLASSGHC
Outline: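 Chemical-treated HepG2 cells (24 h) bearing cis-regulated reporter constructs were processed for total RNA, then reverse transcription, PCR amplification, fluorescent primer extension and fragment analysis; gain- and loss-of-signal were fitted against DMSO.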

[3] = ATG_CMV_CIS: Attagene CIS-FACTORIAL HepG2 Assay for human CMV (Internal Marker) (AID 2282928); settings: HepG2 CMV promoter reporter, transcription factor profiling; actives raise or lower the signal;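 also: endpoint acts as a background internal control marker rather than a target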
Outline: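 After transient transfection of HepG2 with reporter transcription units driven by cis-regulatory promoters, cells receive test chemical for 24 h. Labeled reporter amplicons, digested with HpaI, are sized and quantified by capillary electrophoresis against DMSO.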

[4] = ATG_DR4_LXR_CIS: Attagene CIS-FACTORIAL HepG2 Assay for human Liver X Receptor (LXR), DR4 submotif (AID 2282929); settings: HepG2 Attagene DR4 cis-reporter, mRNA transcription; actives raise or lower the signal
Outline: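 HepG2 cells transiently transfected with cis-promoter-driven multiplexed reporter units (DR4 element) were dosed for 24 h. Reporter mRNA was quantified by RT-PCR, fluorescent primer extension, HpaI digestion and capillary electrophoresis; bidirectional fitting versus DMSO baseline.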

[5] = target: Aryl hydrocarbon receptor (Homo sapiens) (UniProt P35869); assay: ATG_Ahr_CIS: Attagene CIS-FACTORIAL HepG2 Assay for human Aryl Hydrocarbon Receptor (Ahr) (AID 2282930); settings: HepG2 AhR cis-factorial reporter transcription; actives raise or lower the signal
Sequence of Aryl hydrocarbon receptor (Homo sapiens) (P35869 whole entry, looked up): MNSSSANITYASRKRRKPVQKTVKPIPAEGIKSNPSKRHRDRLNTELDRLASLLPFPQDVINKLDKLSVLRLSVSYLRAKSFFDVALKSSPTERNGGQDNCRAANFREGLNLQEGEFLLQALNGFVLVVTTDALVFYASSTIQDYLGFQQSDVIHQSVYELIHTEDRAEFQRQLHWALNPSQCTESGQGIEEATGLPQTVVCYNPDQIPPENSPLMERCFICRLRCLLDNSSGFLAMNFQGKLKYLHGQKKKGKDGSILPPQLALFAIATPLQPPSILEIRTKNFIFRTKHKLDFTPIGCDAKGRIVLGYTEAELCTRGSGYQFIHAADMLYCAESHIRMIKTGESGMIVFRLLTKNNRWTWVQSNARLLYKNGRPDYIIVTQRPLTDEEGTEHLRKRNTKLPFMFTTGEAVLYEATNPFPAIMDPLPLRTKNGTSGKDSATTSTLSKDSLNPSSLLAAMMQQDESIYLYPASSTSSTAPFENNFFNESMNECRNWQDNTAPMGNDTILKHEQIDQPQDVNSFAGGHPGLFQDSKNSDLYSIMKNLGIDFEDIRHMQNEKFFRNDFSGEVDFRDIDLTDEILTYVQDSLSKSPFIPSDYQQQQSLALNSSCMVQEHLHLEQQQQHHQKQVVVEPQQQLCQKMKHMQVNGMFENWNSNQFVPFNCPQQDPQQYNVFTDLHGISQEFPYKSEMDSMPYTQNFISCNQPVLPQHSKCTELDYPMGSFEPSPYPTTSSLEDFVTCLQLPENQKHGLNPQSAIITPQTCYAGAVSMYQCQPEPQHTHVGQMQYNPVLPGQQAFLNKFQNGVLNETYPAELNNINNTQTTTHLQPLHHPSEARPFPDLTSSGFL
Outline: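 Following 24 h of chemical dosing, transfected HepG2 liver cells with cis-driven reporter units were lysed for RNA; reporter mRNA was quantified via RT-PCR and capillary electrophoresis, and responses fitted bidirectionally from DMSO.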

[6] = ATG_AP_1_CIS: Attagene CIS-FACTORIAL HepG2 Assay for human Activator Protein 1 (AP-1) (AID 2282931); settings: HepG2 Attagene cis-factorial AP-1 reporter mRNA; actives raise or lower the signal
Outline: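 HepG2 cells transiently transfected with cis-element-driven multiplex reporter units; 24 h compound exposure. Reporter mRNA quantified by RT-PCR, FAM-labelled fragments resolved by capillary electrophoresis; bidirectional fit versus DMSO baseline.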

[7] = ATG_AP_2_CIS: Attagene CIS-FACTORIAL HepG2 Assay for human Activator Protein 2 (AP-2) (AID 2282932); settings: HepG2 AP-2 cis-reporter, Attagene transcription factor profiling; actives raise or lower the signal
Outline: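 HepG2 cells were transiently transfected with multiple cis-promoter reporter transcription units and dosed for 24 h. Reporter mRNA was measured by RT-PCR with capillary electrophoresis fluorescence; bidirectional fits relative to DMSO baseline.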

[8] = target: Transcription factor E2F1 (Homo sapiens) (UniProt Q01094); assay: ATG_E2F_CIS: Attagene CIS-FACTORIAL HepG2 Assay for human E2F Transcription Factor 1 (AID 2282935); settings: HepG2 Attagene cis-reporter, E2F reporter RNA transcripts; actives raise or lower the signal
Sequence of Transcription factor E2F1 (Homo sapiens) (Q01094 whole entry, looked up): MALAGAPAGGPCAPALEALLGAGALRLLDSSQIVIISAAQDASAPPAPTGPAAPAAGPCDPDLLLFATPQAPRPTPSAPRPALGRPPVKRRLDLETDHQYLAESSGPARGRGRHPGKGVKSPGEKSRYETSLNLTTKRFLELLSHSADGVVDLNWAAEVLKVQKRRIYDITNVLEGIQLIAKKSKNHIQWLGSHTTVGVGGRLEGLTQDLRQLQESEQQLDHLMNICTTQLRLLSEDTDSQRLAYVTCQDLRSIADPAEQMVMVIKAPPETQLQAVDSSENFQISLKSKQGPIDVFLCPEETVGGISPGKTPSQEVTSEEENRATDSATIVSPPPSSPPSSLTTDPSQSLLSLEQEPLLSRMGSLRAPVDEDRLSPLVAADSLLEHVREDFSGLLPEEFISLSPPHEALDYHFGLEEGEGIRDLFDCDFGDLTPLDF
Outline: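 HepG2 cells transiently transfected with multiplexed cis-element reporter units, dosed for 24 h. Reporter mRNA measured by RT-PCR, 6-FAM primer-extension labeling, HpaI digestion and capillary electrophoresis; bidirectional fit versus DMSO baseline.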

[9] = ATG_E_Box_CIS: Attagene CIS-FACTORIAL HepG2 Assay for human Enhancer Box (E-box) (AID 2282936); settings: HepG2 E-box cis-reporter transcription, actives raise or lower the signal
Outline: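 HepG2 cells transiently transfected with multiplexed cis-element reporter units sensing endogenous transcription factor activity; 24 h compound exposure. Reporter mRNA measured by RT-PCR, 6-FAM primer extension, HpaI digestion and capillary electrophoresis; bidirectional fit versus DMSO.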

[10] = ATG_M_61_CIS: Attagene CIS-FACTORIAL HepG2 Assay for M61 Transcription Factor (Internal Marker) (AID 2282937); settings: HepG2 Attagene CIS-FACTORIAL M61 internal marker reporter; actives raise or lower the signal
Outline: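 HepG2 cells transiently transfected with cis-element-driven multiple reporter transcription units, dosed for 24 h. Reporter mRNA measured by RT-PCR, 6-FAM primer-extension labelling, HpaI digestion and capillary electrophoresis; bidirectional fit versus DMSO baseline.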

[11] = ATG_EGR_CIS: Attagene CIS-FACTORIAL HepG2 Assay for human Early Growth Response 1 (EGR1) (AID 2282938); settings: HepG2 Attagene CIS-FACTORIAL EGR reporter mRNA; actives raise or lower the signal
Outline: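 HepG2 cells transiently transfected with cis-promoter-driven multiplexed reporter transcription units; reporter mRNA measured 24 h after compound dosing by RT-PCR, 6-FAM primer extension, HpaI digestion and capillary electrophoresis. Bidirectional fit versus DMSO baseline.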

[12] = ATG_M_19_CIS: Attagene CIS-FACTORIAL HepG2 Assay for M19 Transcription Factor (Internal Marker) (AID 2282939); settings: HepG2 Attagene CIS-FACTORIAL M19 internal marker reporter; actives raise or lower the signal
Outline: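 Background-control endpoint from a multiplexed HepG2 reporter panel. Cells carrying cis-regulated reporter constructs are treated 24 h, then reporter transcripts are amplified, fluorescently labelled and sized by capillary electrophoresis. DMSO defines baseline.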

[13] = ATG_ERE_CIS: Attagene CIS-FACTORIAL HepG2 Assay for Estrogen Response Element (ERE) (AID 2282940); settings: HepG2 ERE cis-reporter, Attagene RNA transcript; actives raise or lower the signal
Outline: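 Cells used were human hepatoma HepG2, transfected with multiple reporter transcription units under cis-regulatory promoters. Reporter mRNA, read 24 h post-dosing via fluorescent RT-PCR products on capillary electrophoresis, was fitted bidirectionally relative to DMSO.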

[14] = ATG_Ets_CIS: Attagene CIS-FACTORIAL HepG2 Assay for human Erythroblast Transformation Specific (ETS) (AID 2282941); settings: HepG2 ETS cis-reporter transcription, actives raise or lower the signal
Outline: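 Human HepG2 hepatoma cells were transiently transfected with promoter-driven reporter constructs and treated for 24 hours. Reporter transcripts were quantified by RT-PCR with fluorescent primer extension; bidirectional curve fitting used DMSO as reference.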

[15] = target: Hepatocyte nuclear factor 3-beta (Homo sapiens) (UniProt Q9Y261); assay: ATG_FoxA2_CIS: Attagene CIS-FACTORIAL HepG2 Assay for human Forkhead box A2 (FOXA2) (AID 2282942); settings: HepG2 cis-reporter transcription factor activity, 24 h; actives raise or lower the signal
Sequence of Hepatocyte nuclear factor 3-beta (Homo sapiens) (Q9Y261 whole entry, looked up): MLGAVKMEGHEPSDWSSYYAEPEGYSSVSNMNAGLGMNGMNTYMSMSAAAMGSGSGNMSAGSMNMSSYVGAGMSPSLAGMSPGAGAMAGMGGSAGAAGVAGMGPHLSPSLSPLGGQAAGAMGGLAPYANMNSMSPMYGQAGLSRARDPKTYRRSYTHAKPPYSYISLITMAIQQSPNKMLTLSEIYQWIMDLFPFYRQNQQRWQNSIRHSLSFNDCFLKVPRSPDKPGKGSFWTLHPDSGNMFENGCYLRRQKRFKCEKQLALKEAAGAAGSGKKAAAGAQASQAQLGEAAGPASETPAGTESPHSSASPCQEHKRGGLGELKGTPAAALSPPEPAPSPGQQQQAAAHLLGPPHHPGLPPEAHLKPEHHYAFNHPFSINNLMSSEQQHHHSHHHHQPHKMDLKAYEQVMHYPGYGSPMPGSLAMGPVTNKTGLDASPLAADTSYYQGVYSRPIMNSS
Outline: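 HepG2 cells transiently transfected with multiple cis-regulated reporter transcription units, dosed for 24 h. Reporter mRNA measured by RT-PCR, 6-FAM labelling, HpaI digestion and capillary electrophoresis; bidirectional fitting against DMSO baseline.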

[16] = ATG_FoxO_CIS: Attagene CIS-FACTORIAL HepG2 Assay for human Forkhead box O (FoxO) (AID 2282943); settings: HepG2 Attagene cis-reporter, FoxO element, mRNA; actives raise or lower the signal
Outline: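 24 h chemical exposure, HepG2 with transient cis-MRTU transfection. RNA extraction, oligo(dT) RT, reporter-specific PCR, primer-extension labelling, HpaI digestion, CE fragment analysis; bidirectional fit, DMSO baseline.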

[17] = ATG_GATA_CIS: Attagene CIS-FACTORIAL HepG2 Assay for human GATA Binding Protein (AID 2282944); settings: HepG2 GATA cis-element reporter, Attagene multiplex mRNA; actives raise or lower the signal
Outline: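 Endogenous transcription factor activity was captured through cis-promoter-driven reporters in transfected HepG2 cells. After 24 h exposure, reporter transcripts were quantified by RT-PCR with fluorescent capillary electrophoresis, and responses fitted both directions against DMSO.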

[18] = ATG_GLI_CIS: Attagene CIS-FACTORIAL HepG2 Assay for human Zinc Finger Protein GLI1 (AID 2282945); settings: HepG2, Attagene cis-factorial reporter mRNA, GLI element; actives raise or lower the signal
Outline: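 HepG2 cells transiently transfected with cis-promoter multiplexed reporter units report endogenous transcription factor activity. After 24 h chemical exposure, reporter mRNA was quantified by RT-PCR, 6-FAM labelling, HpaI digestion and capillary electrophoresis, with bidirectional fitting against DMSO.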

[19] = target: Retinoic acid receptor alpha (Homo sapiens) (UniProt P10276); assay: ATG_DR5_RAR_CIS: Attagene CIS-FACTORIAL HepG2 Assay for human Retinoic Acid Receptor Alpha (RARE), DR5 submotif (AID 2282934); settings: HepG2 Attagene cis-factorial RARE DR5 reporter, mRNA; actives raise or lower the signal
Sequence of Retinoic acid receptor alpha (Homo sapiens) (P10276 whole entry, looked up): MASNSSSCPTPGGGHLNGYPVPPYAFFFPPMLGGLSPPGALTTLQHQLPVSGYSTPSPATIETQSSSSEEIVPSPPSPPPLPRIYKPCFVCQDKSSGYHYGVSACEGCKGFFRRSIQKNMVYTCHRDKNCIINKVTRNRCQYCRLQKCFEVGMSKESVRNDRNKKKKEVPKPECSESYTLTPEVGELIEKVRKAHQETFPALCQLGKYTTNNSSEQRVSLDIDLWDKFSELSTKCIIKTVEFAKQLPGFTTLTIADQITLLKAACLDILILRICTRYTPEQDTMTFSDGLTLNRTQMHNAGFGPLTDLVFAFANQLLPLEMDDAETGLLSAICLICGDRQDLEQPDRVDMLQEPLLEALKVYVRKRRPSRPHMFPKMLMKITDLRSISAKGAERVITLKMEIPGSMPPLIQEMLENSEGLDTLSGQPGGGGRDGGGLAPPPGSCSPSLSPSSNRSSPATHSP
Outline: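 Transfected HepG2 reporter cells are exposed to chemicals for 24 h. Then RNA is extracted and the DR5 element reporter transcript is measured by RT-PCR and capillary electrophoresis, with bidirectional curve fitting relative to DMSO.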

[20] = ATG_BRE_CIS: Attagene CIS-FACTORIAL HepG2 Assay for human Bone Morphogenetic Protein (BMP) Response Element (BRE) (AID 2282933); settings: HepG2 BMP response element reporter, Attagene transcription factor profiling; actives raise or lower the signal
Outline: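 Endogenous transcription factor activity at a BMP response element was monitored in transfected HepG2 cells 24 h after dosing. Fluorescent RT-PCR products were resolved by capillary electrophoresis, and activity was fitted in both directions versus DMSO.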

Measured: outcome

CCCCOCCOCCOCCOCCO
inactive: [1] | [2] | [3] | [4] | [5] | [6] | [7] | [8] | [9] | [10] | [11] | [12] | [13] | [14] | [15] | [16] | [17] | [18]

CCCCCNCCCCC
inactive: [1] | [2] | [3] | [4] | [5] | [6] | [7] | [19] | [8] | [9] | [10] | [11] | [12] | [14] | [15] | [16] | [17] | [18]

c1ccc2c(c1)c1cccc3ccc4cccc2c4c31
inactive: [1] | [2] | [3] | [4] | [5] | [6] | [7] | [8] | [9] | [11] | [12] | [13] | [14] | [15] | [16] | [17] | [18]

CCC(O)CO (configuration not stated)
inactive: [1] | [2] | [3] | [4] | [5] | [6] | [7] | [20] | [9] | [10] | [11] | [12] | [13] | [14] | [16] | [17] | [18]

Nc1cc(N)cc(C(=O)O)c1
inactive: [1] | [2] | [3] | [4] | [5] | [6] | [7] | [20] | [8] | [10] | [11] | [12] | [13] | [16] | [17] | [18]

Clc1cccc(Cl)n1
inactive: [1] | [2] | [3] | [4] | [5] | [7] | [20] | [8] | [9] | [10] | [11] | [12] | [13] | [14] | [15] | [16] | [17] | [18]

O=c1[nH]nnc2ccccc12
inactive: [1] | [2] | [3] | [4] | [5] | [7] | [20] | [8] | [9] | [10] | [11] | [12] | [14] | [16] | [17] | [18]

COC(C(=O)O)c1ccccc1 (configuration not stated)
inactive: [1] | [2] | [3] | [4] | [5] | [7] | [20] | [8] | [9] | [10] | [11] | [12] | [14] | [15] | [16] | [17] | [18]

COC(=O)c1ccc(C)cc1
inactive: [1] | [2] | [3] | [4] | [5] | [6] | [7] | [9] | [10] | [11] | [12] | [13] | [14] | [15] | [16] | [17] | [18]

COc1cc(C=O)ccc1OC(=O)C(C)C
inactive: [1] | [2] | [3] | [4] | [5] | [7] | [20] | [19] | [8] | [9] | [10] | [11] | [12] | [14] | [15] | [16] | [17] | [18]

C=C[Si](OCC)(OCC)OCC
inactive: [1] | [2] | [3] | [4] | [5] | [7] | [20] | [9] | [10] | [11] | [12] | [14] | [15] | [16] | [17] | [18]

O=C(O)CCCCC1CCSS1 (configuration not stated)
inactive: [1] | [2] | [3] | [4] | [5] | [7] | [20] | [8] | [9] | [10] | [11] | [12] | [13] | [14] | [15] | [16] | [17] | [18]

CN(C)CCOCCN(C)C
inactive: [1] | [2] | [3] | [4] | [5] | [6] | [7] | [8] | [10] | [11] | [12] | [14] | [15] | [16] | [17] | [18]

CCCCCCCCCCC(CO)CCCCCCCC (configuration not stated)
inactive: [1] | [2] | [3] | [4] | [5] | [6] | [7] | [8] | [10] | [12] | [14] | [15] | [16] | [17] | [18]
